IL-2 act = activators of IL-2; activation, % (series mostly up to about 46 µM); IL-2 activation reporter assay, cell-based qHTS; stimulated with anti-CD3/CD4/CD28 beads; in transgenic mouse T cells; 360,000 tested, 0.065% active; in the data active means activation above about 50%; inconclusive means mostly about 30% to 49%; further: 0% is about no effect
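Unstimulated transgenic mouse T cells preincubated 60 min with compound, then stimulated with anti-CD3/anti-CD4-coated beads plus anti-CD28 for 18 h at 37 degrees C. IL-2 response read as EGFP and DsRed fluorescence by plate cytometry.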
a7 integrin act = activates integrin-mediated alleviation for muscular dystrophy; alpha7betagal myoblasts, beta-gal FDG fluorescence, 48 h; Potency, µM (titrated, usually from 38.3 µM), for inactives: at the top dose activation, most hits filed as activators; 350,000 tested, 0.064% active;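 further: potency means the concentration at half of the fitted maximal effect; 100% = response of the positive control SU9516; nearly all actives have a fitted effect of over 60% in size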
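Alpha7betagal+/- myoblasts (passage 13) were plated 16-24 hr, then exposed to compounds (1:260 dilution of DMSO stock) for 48 hours at 37C. After MPER lysis, β-galactosidase reporter activity was read as FDG fluorescence (ex 480/em 540) after 30 minutes.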
Nrf2 ARE act = Nrf2 pathway activation | AREc32 ARE-luciferase reporter (MCF7-derived line), luminescence, 24 h | Potency, µM (highest dose often 46.1 µM), for the others: at the top dose activation, hits mostly activators | 410,000 tested, 0.31% active; further: potency means the concentration at half of the fitted maximal effect; % of control where 0% means no effect; nearly all actives have a fitted effect of over 65% in size
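Quantitative high-throughput format: AREc32 reporter cells, 1000 per well, received compound by pin transfer and were incubated 24 hr at 37 deg C, 5% CO2, before Steady-Glo luminescence detection.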
uPA surface inh = blocks generation of uPA at the cell surface; cell surface uPA generation assay, qHTS; Potency, µM (top dose mostly 38.3 µM), inactives show at the top dose activity change, negative = inhibition, usual class: inhibitors; 330,000 tested, 0.31% active; AID 540303; active means well fitted inhibition curve with a large enough effect; inconclusive means small, poorly fitted or top-dose-only effect; inactive means no such curve, though single readings can be large or run the other way; tested in mouse RAW 264.7 cells; further: potency means the concentration at half of the fitted maximal effect; on the % scale 0 is the no-effect control and ±100 the full control effect; nearly all actives have a fitted effect of over 55% in size
12-LOX inh = inhibitors of human 12S-lipoxygenase ALOX12; purified 12hLO, xylenol orange hydroperoxide absorbance; Potency, µM (doses to about 108 µM), without a hit: top-dose activity change, negative = inhibition, hits mostly inhibitors; 580,000 tested, 1.1% active; further: potency means the concentration at half of the fitted maximal effect; on the % scale 0 is the no-effect control and ±100 the full control effect
Target sequence (P18054 whole entry, looked up): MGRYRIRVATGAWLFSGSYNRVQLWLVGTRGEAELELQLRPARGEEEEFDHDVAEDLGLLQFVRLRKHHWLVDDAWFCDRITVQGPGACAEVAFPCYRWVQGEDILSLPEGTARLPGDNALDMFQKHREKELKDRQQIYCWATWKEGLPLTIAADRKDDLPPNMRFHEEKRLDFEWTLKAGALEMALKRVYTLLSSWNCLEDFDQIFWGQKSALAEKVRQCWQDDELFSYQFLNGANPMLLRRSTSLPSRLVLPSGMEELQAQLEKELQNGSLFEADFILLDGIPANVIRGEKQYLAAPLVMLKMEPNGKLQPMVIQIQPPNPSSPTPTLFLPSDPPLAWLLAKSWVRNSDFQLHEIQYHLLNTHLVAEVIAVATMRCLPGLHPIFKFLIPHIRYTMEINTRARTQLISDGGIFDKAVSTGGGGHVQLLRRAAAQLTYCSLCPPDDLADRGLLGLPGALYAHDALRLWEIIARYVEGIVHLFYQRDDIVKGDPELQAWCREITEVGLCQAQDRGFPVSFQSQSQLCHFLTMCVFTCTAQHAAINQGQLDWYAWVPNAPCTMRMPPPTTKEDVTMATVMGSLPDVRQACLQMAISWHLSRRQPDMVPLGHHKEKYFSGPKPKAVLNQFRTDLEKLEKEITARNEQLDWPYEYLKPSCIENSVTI
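Hydroperoxide product was detected by ferrous iron/xylenol orange as the 573 to 405 nm absorbance ratio. Arachidonic acid at 40 uM (final) was turned over for 30 min at room temperature by 150 nM human 12hLO, pH 7.0 Hepes buffer, after 15 min compound preincubation.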
* hit, by the source's call; ! = repeats disagree; [ ] = dose if it differs, or a comment. Sampled rows, rich in hits. Any-hit rate of the full collection: about 1.5%. Unless noted, the call rests on the fitted dose curve; in most records, active means well fitted curve in the direction sought with a large enough effect; inconclusive means small, poorly fitted or top-dose-only effect, or another doubt; inactive means no such curve, though single readings can be large; an effect the other way counts as inactive or inconclusive.

Results for CS(=O)(=O)c1ccc(Cl)c(NC(=O)CSc2nncn2-c2ccccc2)c1 ?
IL-2 act: 0; a7 integrin act: 13µM*; Nrf2 ARE act: 0%; uPA surface inh: -6%; 12-LOX inh: -8%

What do the screens show for `CN1/C(=C/C=C(C#N)C#N)C(C)(C)c2ccccc21`?
IL-2 act: 115*; a7 integrin act: -21%; Nrf2 ARE act: 0%; uPA surface inh: 1%; 12-LOX inh: 6%

How did Cc1ccc(-c2cc(C(=O)OC(C)C(=O)NC3CCCC3)c3ccccc3n2)o1 (configuration not stated) do in these assays?
12-LOX inh: 6.3µM*

How did COc1ccc2oc3c(ccc[n+]3C)c(=O)c2c1 do in these assays?
IL-2 act: 1; Nrf2 ARE act: 0%; 12-LOX inh: 13µM*

Results for Cc1ccc(-n2ncc(Br)c(Br)c2=O)cc1 ?
IL-2 act: -1; a7 integrin act: -62%; Nrf2 ARE act: inconclusive; uPA surface inh: 13µM*

Results for Cc1nn(-c2ccc(F)cc2)c(Oc2ccc(F)cc2F)c1CCC(=O)N1CCSCC1 ?
12-LOX inh: -6%

Results for COC(=O)C1=C(C)N(Cc2ccc(Br)cc2)C(=S)NC1c1cccc(F)c1 (configuration not stated) ?
12-LOX inh: 35µM*

Results for COc1ccccc1/C=C/C(=O)OCC(=O)Nc1ccc2c(c1)OCCO2 ?
IL-2 act: 1; a7 integrin act: -5%; Nrf2 ARE act: -1%; uPA surface inh: -1%; 12-LOX inh: 5%

How did Cc1ccc(SC2=C(Sc3ccc(C)cc3)C(=O)c3ccccc3C2=O)cc1 do in these assays?
IL-2 act: 2; a7 integrin act: -16%; Nrf2 ARE act: 12%; uPA surface inh: -4%; 12-LOX inh: inconclusive

Results for Cc1ccc(/C=C2/NC(=O)N(Cc3ccccc3)C2=O)o1 ?
IL-2 act: 0; a7 integrin act: -7%; Nrf2 ARE act: inconclusive; uPA surface inh: -7%; 12-LOX inh: 32µM*

How did COc1ccc(-c2cc(C(=O)Nc3nnc(C)s3)no2)cc1 do in these assays?
12-LOX inh: 38%

Results for CCC(NC(=S)NCc1ccc(F)cc1)c1ccc(C)cc1 (configuration not stated) ?
IL-2 act: -4; a7 integrin act: -8%; Nrf2 ARE act: -1%; uPA surface inh: 9%; 12-LOX inh: inconclusive

How did CC(C)c1ccc(NC(=O)CSc2ncnc3ccccc23)cc1 do in these assays?
12-LOX inh: 7%

What do the screens show for `Cn1nnnc1Sc1ncnc2scc(-c3cccc(Br)c3)c12`?
IL-2 act: 0; Nrf2 ARE act: 12%; uPA surface inh: 8.9µM*; 12-LOX inh: -3%

What do the screens show for `O=C(NC(=S)Nc1cc(C(F)(F)F)ccc1Cl)c1ccccc1`?
IL-2 act: 0; a7 integrin act: -34%; Nrf2 ARE act: 3.2µM*; uPA surface inh: -7%; 12-LOX inh: inconclusive

How did O=C1CC(SC(=S)C2CCCC2=O)C(=O)N1 (configuration not stated) do in these assays?
IL-2 act: -2; a7 integrin act: -1%; Nrf2 ARE act: 5%; 12-LOX inh: 22µM*

What do the screens show for `COC(=O)c1cc2c(c3c4ccccc4n(S(=O)(=O)c4ccc(OC)cc4)c13)C(=O)N(Cc1ccco1)C2`?
12-LOX inh: 40µM*

What do the screens show for `S=c1[nH]c2cc(Cl)ccc2s1`?
IL-2 act: 1; a7 integrin act: -12%; Nrf2 ARE act: -1%; uPA surface inh: 0%; 12-LOX inh: 45µM*!

How did CCOc1ccc(-c2csc(NC(=O)c3cccc(N4C(=O)CCC4=O)c3)n2)cc1 do in these assays?
IL-2 act: 0; a7 integrin act: 5%; Nrf2 ARE act: 0%; uPA surface inh: -2%; 12-LOX inh: 0%

Results for O=C(Nc1ccc([N+](=O)[O-])cc1NC(=O)c1ccccc1)c1ccccc1 ?
IL-2 act: -1; a7 integrin act: 0%; Nrf2 ARE act: -2%; uPA surface inh: -5%; 12-LOX inh: -9%

What do the screens show for `C/C(=N\NC(=O)c1ccc(C)c(C)c1)c1ccc(C)cc1C`?
12-LOX inh: 32%

What do the screens show for `CCc1ccc(C(C)NC(=S)NCc2ccc(F)cc2)cc1` (configuration not stated)?
IL-2 act: 2; a7 integrin act: -40%; Nrf2 ARE act: 0%; uPA surface inh: 3%; 12-LOX inh: 45µM*

How did c1coc(CSc2ncnc3c2oc2ccccc23)c1 do in these assays?
IL-2 act: -2; a7 integrin act: 11%; Nrf2 ARE act: 4.5µM*; uPA surface inh: 1%; 12-LOX inh: 0%

What do the screens show for `COc1cc(C)c(NC(=O)c2ccc3c(c2)NC(=O)CS3)cc1OC`?
12-LOX inh: 20µM*

How did CC(C)(C)c1ccc(-c2n[nH]c(=S)n2Cc2ccccc2)cc1 do in these assays?
IL-2 act: -5; a7 integrin act: -10%; Nrf2 ARE act: 3%; uPA surface inh: 2%; 12-LOX inh: inconclusive

Results for Cc1cc(Sc2nnc(/N=C/N(C)C)s2)c2ccccc2n1 ?
IL-2 act: -1; a7 integrin act: -65%; Nrf2 ARE act: -4%; uPA surface inh: inconclusive; 12-LOX inh: 0%

What do the screens show for `Cc1sc(NC(=O)c2ccco2)c(CN2CCCCC2)c1C`?
IL-2 act: -2; a7 integrin act: -12%; Nrf2 ARE act: 8.9µM*; uPA surface inh: -1%; 12-LOX inh: -14%

How did O=C(Nc1cccc(Cl)c1)OCc1cnc(Cl)s1 do in these assays?
IL-2 act: -1; a7 integrin act: 14%; Nrf2 ARE act: 5%; uPA surface inh: 6%; 12-LOX inh: 25µM*

Results for COC(=O)C1=C(C(=O)OC)SC(=C(Cl)C(=S)Sc2ccccn2)S1 ?
12-LOX inh: 4.5µM*

What do the screens show for `OCC1(Cc2ccc(Cl)cc2)CCN(Cc2ccccc2F)CC1`?
IL-2 act: -2; a7 integrin act: -31%; Nrf2 ARE act: 1%; uPA surface inh: -1%; 12-LOX inh: 4%

What do the screens show for `Cc1ccc(-c2ncc[nH]2)o1`?
12-LOX inh: 7%[12.5 µM]

How did O=C(CCc1c[nH]c2ccccc12)NCc1cccs1 do in these assays?
12-LOX inh: -22%

How did Cc1ccccc1Nc1c([N+](=O)[O-])cncc1[N+](=O)[O-] do in these assays?
IL-2 act: 1; a7 integrin act: -15%; Nrf2 ARE act: 20%; uPA surface inh: -1%; 12-LOX inh: 251%

Results for CC(=O)NC(CCc1ccc(Cl)c(Cl)c1)c1cccc(O)c(=O)c1 (configuration not stated) ?
IL-2 act: 2; a7 integrin act: 0%; Nrf2 ARE act: -1%; 12-LOX inh: 40µM*

Results for Cc1cccc(-n2c(-c3csc(C)c3)n[nH]c2=S)c1 ?
IL-2 act: -2; a7 integrin act: 23%; Nrf2 ARE act: 0%; 12-LOX inh: inconclusive

Results for CCN(/C=N/c1sc2c(c1C#N)CCCCC2)CC ?
IL-2 act: 0; a7 integrin act: -20%; Nrf2 ARE act: 0%; uPA surface inh: 1%; 12-LOX inh: 45µM*

How did COC(=O)c1sccc1NC(=O)c1ccc(Br)o1 do in these assays?
IL-2 act: 0; a7 integrin act: 12%; Nrf2 ARE act: 5.6µM*; uPA surface inh: -3%; 12-LOX inh: 8%

Results for COc1cc(C(=O)NCCOc2cc(C)cc(C)c2)cc(OC)c1OC ?
IL-2 act: -2; a7 integrin act: -40%; Nrf2 ARE act: 0%; uPA surface inh: 2.5µM*; 12-LOX inh: -7%

Results for CC(=O)c1c(C)nc(C2CC2)nc1SCC(=O)NC(C)C(C)C (configuration not stated) ?
12-LOX inh: 5%

Screening data (PubChem)
